# In the library only some 5.9% were active in any assay of this set; here they are far more common.
# HepG2 tox – counter-screen for TGF-b inhibitors: cytotoxicity in HepG2 cells | HepG2 CAGA-GFP viability, ATP luminescence, 18 h | 410,000 tested, 0.76% active | Potency, µM (series often up to 46.1 µM), inactives show at the top dose activity change, negative = cytotoxicity, hits mostly cytotoxic
#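 HepG2 CAGA-GFP cells (1000/well, DMEM with 1% FBS) received compound, then TGF-beta at 500 pg/mL final, and were incubated 18 hours at 37 degrees C. Viability was read by CellTiter-Glo luminescence. Media-only wells were set as complete cell-killing and DMSO as no toxicity.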
# S2 tox – reduces viability in counter-screen for ATXN expression inhibitors. S2 cells (HEK-293 line with an ATXN2-luciferase reporter) viability, CellTiter-Fluor protease fluorescence, 24 h. 400,000 tested, 0.49% active. Potency, µM (top dose mostly 56.7 µM), usual class: cytotoxic; further: nearly all actives have a fitted effect of over 40% in size
# TGFb SMAD3 inh – blocks TGF-b signaling; HepG2 CAGA-GFP TGF-b/SMAD3 reporter, GFP fluorescence, 18 h; TGF-beta stimulated, 500 pg/mL final; AID 588855; Potency, µM (series often up to 46.1 µM), inactives show top-dose activity, negative = inhibition, actives largely listed as inhibitors; 410,000 tested, 1.2% active; further: on the % scale 0 is the no-effect control and ±100 the full control effect; nearly all actives have a fitted effect of over 65% in size
#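 GFP signal (ex488/em500-530) from TGF-beta-stimulated HEPG2 CAGA-GFP cells, 500 pg/mL final, 18 h at 37 degrees C in DMEM plus 1% FBS, normalized to unstimulated and DMSO-stimulated controls.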
# ATXN2 expr inh – inhibitors of ATXN2 expression. HEK-293 ATXN2-luciferase reporter, luminescence, 24 h. Potency, µM (top dose mostly 57 µM), for the others: at the highest dose activity change, negative = inhibition, actives largely listed as inhibitors. 360,000 tested, 0.72% active. AID 1745845; further: on the % scale 0 is the no-effect control and ±100 the full control effect; nearly all actives have a fitted effect of over 55% in size
#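 qHTS (up to 57 uM final) was run with 24 h compound exposure of reporter cells at 37 °C. Each well was multiplexed: SteadyGlo luminescence measured ATXN2-luciferase expression after a fluorogenic Gly-Phe-AFC viability readout (25 uM final).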
# KB-3-1 tox – KB-3-1 parental cell cytotoxicity | KB-3-1 viability, CellTiter-Glo ATP luminescence, 72 h | Potency, µM (titrated, usually from 46.1 µM), actives largely listed as cytotoxic | 400,000 tested, 1.4% active; further: on the % scale 0 is the no-effect control and ±100 the full control effect; nearly all actives have a fitted effect of over 60% in size
#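 Cells are dispensed, compounds pinned in, plates held at 37 °C for 72 h, then CellTiter-Glo is added and luminescence read after 10 minutes. Cell line: parental KB-3-1 in phenol-red-free DMEM, 10% FBS.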
# KB-V1 MDR tox – kills drug-selected multidrug resistant KB-V1 cells | KB-V1 MDR cells viability, CellTiter-Glo, 72 h | Potency, µM (highest dose often 46.1 µM), usual class: cytotoxic | 400,000 tested, 3.4% active | AID 1347076; further: on the % scale 0 is the no-effect control and ±100 the full control effect; nearly all actives have a fitted effect of over 60% in size
#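 Cells of the MDR subline KB-V1 are plated, dosed with compound at multiple concentrations, and incubated 72 h at 37 degrees C; CellTiter-Glo is then added and luminescence read after 10 min.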
# * marks the source's active call; other numbers are inactive results; i = inactive; ? = inconclusive; · = no result given. The call rests on the fitted dose curve; in most records, active means well fitted curve in the direction sought with a large enough effect; inconclusive means small, poorly fitted or top-dose-only effect, or another doubt; inactive means no such curve, though single readings can be large; an effect the other way counts as inactive or inconclusive. Potency means the concentration at half of the fitted maximal effect.
SMILES,HepG2 tox,S2 tox,TGFb SMAD3 inh,ATXN2 expr inh,KB-3-1 tox,KB-V1 MDR tox
COCCCNCCOCCOc1ccccc1-c1ccccc1,-13%,i,-9%,-7%,i,23µM*
COC(=O)c1ccc(CSc2nc3c([nH]c4ccccc43)c(=O)n2-c2cc(C)cc(C)c2)o1,-16%,i,8%,15%,i,?
CSc1nc(Cl)c(Cc2ccc(OC(C)C)cc2)c(N2CCOCC2)n1,-3%,i,?,-27%,9.2µM*,?
Cc1cccc(NC(=O)c2ccc(-n3cccn3)c([N+](=O)[O-])c2)c1,-7%,i,?,3%,i,i
COc1ccc(-c2nnc(C3CCN(C(=O)c4ccccc4F)CC3)o2)cc1,-28%,3.2µM*,?,3.2µM*,i,i
Cc1ccc(S(=O)(=O)Nc2ccc3c(c2)n(C)c(=O)n3C)cc1,-20%,i,0%,0%,?,i
COc1ccc(C(=O)c2ccc(OC)c(OC)c2)cc1OC,4%,?,?,-8%,i,i
CC1(Cc2cccc(F)c2)C(=O)Nc2ccc(OC(F)(F)F)cc21 (stereo not given),-67%,?,?,?,i,i
C(=C\c1nccc2c1[nH]c1ccccc12)/c1ccccc1,20µM*,·,?,·,?,i
CSc1nsc(SC)c1NC(=O)Nc1ccccn1,-17%,i,0%,-6%,i,15µM*
CN(C)CCCN(C(=O)c1ccc2ccccc2c1)c1nc2cc3c(cc2s1)OCO3,-39%,32µM*,-29%,25µM*,i,i
Cc1c(C(=O)NCCc2ccccc2)oc2ccccc12,-8%,i,11%,40%,i,i
Cc1cn(CC(=O)NCCCc2ccccc2)c(=O)[nH]c1=O,-36%,i,-8%,0%,i,i
CN(CCO)c1cccc2c1S(=O)(=O)N[C@H](Cc1ccccc1)CO2,·,?,·,13%,i,i
CSc1ccccc1NC(=O)COc1ccc(Cl)cc1C,-3%,i,-19%,35%,?,13µM*
COc1ccccc1CCn1cnc(Cc2cccc(F)c2)c1C(C)C,·,?,·,-3%,?,18µM*
Cc1ccc(-c2c[n+]3c(n2-c2ccccc2)SCC3)cc1,-26%,?,-18%,?,3.3µM*,i
CC(C)(CO)NC(=O)c1cnn(-c2ncc3c(n2)-c2ccccc2CC3)c1C1CC1,·,i,·,·,·,·
CC(=O)Nc1ccc(SCC(c2ccccc2)N2CCN(C)CCC2=O)cc1 (stereo not given),5%,·,-3%,·,·,·
Cc1nc2cccnc2n1-c1cccc(C(=O)N2CCN(c3ccc(Cl)cc3)CC2)c1,-41%,·,0%,·,12µM*,i
Nc1ccc(C(=O)N/N=C/c2cn(Cc3ccccc3F)c3ccccc23)cc1,-16%,i,0%,-26%,?,i
Clc1ccc(-c2c[n+](Cc3cccc(Cl)c3)c3n2CCC3)cc1,-6%,i,-29%,-9%,6.5µM*,i
O=S(=O)(c1ccccc1Cl)N1CCCC(c2nc(-c3cccnc3)no2)C1 (stereo not given),5%,i,?,-5%,i,7.3µM*
COc1ccc(/C=C/c2nc3ccccc3n2Cc2ccccc2OC)cc1,-33%,i,-24%,-21%,?,?
CC1(Cc2ccc(OC(F)(F)F)cc2)C(=O)Nc2ccc(OC(F)(F)F)cc21 (stereo not given),18µM*,?,?,?,i,i
COc1ccc(C(=O)N2CCCCC2c2cc(C(=O)NCc3ccc(F)cc3)no2)cc1 (stereo not given),-17%,i,-4%,-19%,i,i

# From PubChem BioAssay
